PubChem BioAssay (NCATS)
Records with an inconclusive call do not appear. A call without a number means that no potency is given here. A number with no mark means an inactive call. Calls of active or inactive are those of the source. Calls come from the whole dose curve; as a rule, active = well fitted curve in the direction sought with a large enough effect; inconclusive = small, poorly fitted or top-dose-only effect, or another doubt; inactive = no such curve, though single readings can be large; an effect the other way counts as inactive or inconclusive.

Columns and labels:
[1] = target: Cellular tumor antigen p53 (Homo sapiens) (UniProt P04637); experiment: Primary qHTS for small molecule compounds that upregulate eGFP-tagged delta133p53alpha (in N-terminal) cells. (AID 2060322); conditions: NCI-H358 eGFP-delta133p53alpha fluorescence, 24 h; activation: hits give high values; note: nearly all actives have a fitted effect of over 75% in size; note: potency is the fitted concentration of half-maximal effect;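 for activation: cells pre-induced with doxycycline then dosed without doxycycline; series mostly up to about 56 µM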
Chain of Cellular tumor antigen p53 (Homo sapiens) (P04637 whole entry, looked up): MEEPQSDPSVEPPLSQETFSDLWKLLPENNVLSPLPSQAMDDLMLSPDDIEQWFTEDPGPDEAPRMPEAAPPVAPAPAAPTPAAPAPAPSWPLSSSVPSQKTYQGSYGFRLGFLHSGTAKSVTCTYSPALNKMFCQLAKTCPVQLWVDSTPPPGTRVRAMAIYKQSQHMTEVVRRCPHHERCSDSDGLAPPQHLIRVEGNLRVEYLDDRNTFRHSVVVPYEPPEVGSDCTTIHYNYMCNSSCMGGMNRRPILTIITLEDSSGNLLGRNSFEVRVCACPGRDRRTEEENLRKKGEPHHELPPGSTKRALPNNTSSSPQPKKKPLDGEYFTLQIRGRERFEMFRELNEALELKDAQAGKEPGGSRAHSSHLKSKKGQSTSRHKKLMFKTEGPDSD
Summary of the method: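 NCI-H358 cells pre-induced 24 h with 10 ng/ml doxycycline for eGFP-delta133p53alpha, plated dox-free and exposed 24 h at 37C to titrated compounds. Fixed, Hoechst-stained; gated GFP peak intensity by laser scanning cytometry, normalized to DMSO (0%) and 57.5 uM 5-azacytidine (100%).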

[2] = target: Aldehyde dehydrogenase, mitochondrial (Homo sapiens) (UniProt P05091); experiment: qHTS for Inhibitors of the Aldehyde Dehydrogenase Family (ALDH2) Primary screen (AID 2061308); note: nearly all actives have a fitted effect of over 55% in size
[3] = target: Retinaldehyde dehydrogenase 3 (Homo sapiens) (UniProt P47895); experiment: qHTS for Inhibitors of the Aldehyde Dehydrogenase Family (ALDH1A3) Validation screen (AID 2061312); note: nearly all actives have a fitted effect of over 45% in size; note: potency is the fitted concentration of half-maximal effect
[4] = target: Retinaldehyde dehydrogenase 3 (Homo sapiens) (UniProt P47895); experiment: qHTS for Inhibitors of the Aldehyde Dehydrogenase Family (ALDH1A3) Primary screen (AID 2061315); note: potency is the fitted concentration of half-maximal effect
[5] = target: Retinaldehyde dehydrogenase 3 (Homo sapiens) (UniProt P47895); experiment: qHTS for Inhibitors of the Aldehyde Dehydrogenase Family (ALDH1A3) Confirmatory screens (AID 2061311); note: nearly all actives have a fitted effect of over 60% in size; note: potency is the fitted concentration of half-maximal effect
[6] = target: Retinal dehydrogenase 2 (Homo sapiens) (UniProt O94788); experiment: qHTS for Inhibitors of the Aldehyde Dehydrogenase Family (ALDH1A2) Confirmation screens (AID 2061314); note: nearly all actives have a fitted effect of over 65% in size; note: potency is the fitted concentration of half-maximal effect
[7] = target: Aldehyde dehydrogenase 1A1 (Homo sapiens) (UniProt P00352); experiment: qHTS for Inhibitors of the Aldehyde Dehydrogenase Family (ALDH1A1) Confirmatory screens (AID 2061316); note: nearly all actives have a fitted effect of over 65% in size; note: potency is the fitted concentration of half-maximal effect

| SMILES | activation [1] | Potency [2] | Potency [3] | Potency [4] | Potency [5] | Potency [6] | Potency [7] | Potency [1] |
| --- | --- | --- | --- | --- | --- | --- | --- | --- |
| O=C(Nc1ccc(N2CCC(C(=O)N3CCOCC3)CC2)cc1)c1cnc(Oc2ccccc2)nc1 | -2.39% | inactive | inactive | inactive | – | – | – | – |
| COc1ccc(C2COc3cc(O)ccc3C2)c(O)c1 (stereo unspecified) | -12.2% | inactive | – | 25.1 µM (active) | 17.9 µM (active) | – | – | – |
| CCC[C@@]1(CCc2ccccc2)CC(O)=C([C@H](CC)c2cccc(NS(=O)(=O)c3ccc(C(F)(F)F)cn3)c2)C(=O)O1 | -3.82% | inactive | inactive | inactive | – | – | – | – |
| C=C1CC[C@H](O)CC1=C/C=C1\CCC[C@]2(C)[C@@H]([C@H](C)/C=C/[C@H](C)C(C)C)CC[C@@H]12 | 5.73% | inactive | 8.91 µM (active) | – | – | – | – | – |
| Cc1ccc(-c2c(-c3nn(C)c4ncnc(N5CC[C@H](N6CCCCC6)C5)c34)cnn2C)cc1 | 0.477% | inactive | inactive | inactive | – | – | – | – |
| O=C(Nc1ccccc1)N1CCC(Cc2cnc3ccccc3c2)CC1 | 3.34% | inactive | inactive | inactive | – | inactive | – | – |
| Cc1cc(N=Nc2ccc(S(=O)(=O)Nc3ccccn3)cc2)c(N)cc1O | -5% | inactive | – | – | 11.3 µM (active) | – | 11.3 µM (active) | – |
| C=C1C(=O)O[C@@H]2C3C(=C(C)[C@@H](O)[C@@H](OC(=O)/C(=C/C)COC(C)=O)[C@@H]12)C(=O)[C@H]1O[C@@]31C (stereo partly specified) | – | inactive | – | inactive | inactive | 0.98 µM (active) | inactive | 2.08 µM (active) |
| C/C(=C\CC/C(C)=C/CC[C@]1(C)CCc2cc(O)cc(C)c2O1)CC/C=C(\C)C(=O)O | -5.36% | inactive | – | inactive | inactive | inactive | – | – |
| COC(=O)[C@H](CC1C=NC=N1)NCC12CC3CC(CC(C3)C1)C2 (stereo partly specified) | -8.11% | inactive | inactive | – | – | – | – | – |
| CC[C@H](NC(=O)c1c(O)c(-c2ccccc2)nc2ccccc12)c1ccccc1 | 2.86% | inactive | – | – | 3.57 µM (active) | 1.27 µM (active) | 3.18 µM (active) | – |
| Cc1cc(C)c(-n2cc(C)c3c(Cl)nc(C)nc32)c(C)c1 | -3.82% | inactive | inactive | inactive | – | – | – | – |
